# In PubChem BioAssay (NCI):
# Values joined by “and” are separate entries in the source; they are usually repeats but may differ in a detail not shown here. Equal values may be shown once. This is part of a sample that, as a whole, favours compounds with a hit. Of some 83,000 tested, about 20% had one in any assay.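 96-well plates, one dose, 48 hours. Percent growth reported; active if below 10.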 Active and inactive are the calls of the source.
# Tested on: MDA-MB-468 breast
# Assay: NCI-60 one-dose screen, 48 h (100 = growth as untreated, 0 = no growth, -100 = all killed)
# Details: 10 µM unless noted
row,Structure (SMILES),growth
1,COc1ccc(Nc2nc(NCCNc3ccnc4cc(Cl)ccc34)nc(N3CCOCC3)n2)cc1,23.9% (inactive)
2,Cc1ccn2cc(Cc3cc(=O)oc4c3ccc3ccccc34)c(=O)nc2c1,117% (inactive)
3,COc1cc(CN(c2ccc(Cl)cc2)C2OC(=O)c3ccccc32)cc(OC)c1OC (stereo unspecified),16.8% (inactive)
4,CN(C(=O)c1ccccc1)N(C)C(=O)c1ccccc1,120% (inactive)
5,CCCCOc1ccc(Nc2cc(Cl)ccc2C(=O)O)cn1,99.6% (inactive) and 103% (inactive)
6,Fc1ccc(-c2cn3c(nc4ccccc43)c(-c3ccccc3)n2)cc1,82.8% (inactive)
7,Cc1ccc(S(=O)(=O)NC(=O)NCCSSCCNC(=O)NS(=O)(=O)c2ccc(C)cc2)cc1,97.6% (inactive)
8,NS(=O)(=O)c1ccc(Nc2nc(N/N=C/CCc3ccccc3)nc(Nc3ccccc3)n2)cc1,88.6% (inactive)
9,COc1ccc(N)c(S)c1,97.3% (inactive)
10,COc1ccc(NC(=O)Nc2ccccc2CNc2nc(Nc3ccc(OCCN4CCCC4)cc3)ncc2Cl)cc1,-43.5% (active)
11,COc1cc2c(c(OC)c1OC)-c1ccc(NN(C(=O)c3ccccc3)C(=O)c3ccccc3)c(=O)cc1[C@@H](NC(C)=O)CC2 (tested in a mixture with another compound),19.5% (inactive)
12,Fc1ccc(-c2cc(C(Cl)Cl)no2)cc1,104% (inactive)
13,COc1cc(-c2nc(SCC(=O)Nc3ccc(C(C)=O)cc3)[nH]c(=O)c2C#N)cc(OC)c1OC,-12.8% (active)
14,CC(NC(=O)c1ccccc1)C(=O)Nc1ccccc1 (stereo unspecified),109% (inactive)
15,O=C1c2ccccc2C(=O)c2c1ccc(C(=O)O)c2[N+](=O)[O-],119% (inactive)
16,O=C1c2ccccc2C(=O)c2c([N+](=O)[O-])ccc(Cl)c21,-5.53% (active)
17,COc1ccc(-c2c(C(=O)NS(C)(=O)=O)n(Cc3cccc(C(F)(F)F)c3)c3ccccc23)cc1,86.6% (inactive)
18,COc1ccc(Cn2c(Br)c3c(c2Br)-c2nc(N)sc2CC3)cc1,-5.61% (active)
19,CO/N=C/C=C\C(=O)N/C=C/C[C@H]1/C=C/[C@H](O)/C=C\C=C\c2cccc(O)c2C(=O)O1,59.1% (inactive) and 46.3% (inactive)
20,CCCCC1(CC)COC(CCC)OC1 (stereo unspecified),99.7% (inactive)
21,O=C(CSc1nnc(-c2ccc(Cl)cc2)n1-c1ccccc1)Nc1ccc(F)cc1,91.8% (inactive)
22,COc1cccc(/C=C2\COc3ccc(O)c(O)c3C2=O)c1OC,-19.2% (active)
23,O=C1c2ccccc2C(=O)N1OCc1ccccc1,125% (inactive)
24,O=C(Cn1nnc2ccccc21)N/N=C/c1c[nH]c2ccccc12,34.5% (inactive)
25,Cc1cc(C)cc(Nc2ccc([N+](=O)[O-])c(NCCN3CCOCC3)n2)c1,20.8% (inactive)
26,C[N+]1=C(/C=C/c2ccc(I)cc2)C(C)(C)c2ccccc21,95.3% (inactive)
